Reference: PubChem BioAssay AID1053 (University of Pittsburgh Molecular Library Screening Center, 2008)
Several values for one entry are separate records, joined by “and”; a condition that tells them apart may be missing. Identical values can stand only once.

molecular target: Serine/threonine-protein kinase PLK1 (Homo sapiens) (UniProt P53350); test: Plk1 polo box domain binding inhibitors, SAR follow-up, biochemical, fluorescence polarization, purchased analogs (AID 1053); conditions: Plk1 PBD fluorescence polarization peptide binding; at 20 µM; hits give high values
Sequence (P53350 whole entry, looked up, the tested form may be a part): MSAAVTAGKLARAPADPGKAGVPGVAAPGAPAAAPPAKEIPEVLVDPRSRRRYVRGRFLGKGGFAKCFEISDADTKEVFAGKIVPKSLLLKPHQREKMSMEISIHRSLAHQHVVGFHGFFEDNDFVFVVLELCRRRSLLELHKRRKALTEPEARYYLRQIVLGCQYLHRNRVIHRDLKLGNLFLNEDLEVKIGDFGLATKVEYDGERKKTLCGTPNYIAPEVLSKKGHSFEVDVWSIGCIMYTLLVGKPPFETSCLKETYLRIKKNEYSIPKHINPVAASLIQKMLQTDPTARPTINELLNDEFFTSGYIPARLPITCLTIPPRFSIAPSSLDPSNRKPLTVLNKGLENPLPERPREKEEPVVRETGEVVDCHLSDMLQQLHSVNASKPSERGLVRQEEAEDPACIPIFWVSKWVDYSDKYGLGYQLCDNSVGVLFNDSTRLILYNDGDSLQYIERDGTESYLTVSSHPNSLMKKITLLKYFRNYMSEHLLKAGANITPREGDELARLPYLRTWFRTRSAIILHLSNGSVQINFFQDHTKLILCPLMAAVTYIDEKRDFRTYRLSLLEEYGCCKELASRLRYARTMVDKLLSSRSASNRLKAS

inhibition, inactive:
CCOC(=O)c1ccc(N=Cc2c(O)[nH]c(=O)[nH]c2=O)cc1 49.9%
CC(=O)N(CN1C(=O)c2ccccc2C1=O)c1ccccc1Cl -37.3% and -49.8%
CCOc1ccc(-c2nc3c(=O)n(C)c(=O)nc-3n(C)n2)cc1OC 34.4%
CCOC(=O)c1ccc(N=Cc2c(O)n(-c3ccc(OCC)cc3)c(=O)[nH]c2=O)cc1 -112%
CC(=O)N(/N=C1\Sc2ccccc2C1=O)c1ccccc1 24.7%
COc1ccc(-c2nc3c(=O)n(C)c(=O)nc-3n(C)n2)cc1OC 1.9%
CC(=O)N(/C=C1\Sc2ccccc2C1=O)c1ccc(C)c(C)c1 -217%
CC(=O)Oc1c(Cl)c(N2CCOCC2)c(OC(C)=O)c2ccccc12 -39.3%
CC(=O)N(/C=C1\Sc2ccccc2C1=O)c1ccc(C)cc1 -201% and -215% and -234%
Cc1ccccc1-c1nc2c(=O)n(C)c(=O)nc-2n(C)n1 36.2% and 24.8%
CC(=O)N(CN1C(=O)c2ccccc2C1=O)c1cc(Br)ccc1C -56.1%
Cc1cc(-n2c(C)cc(C=C3C(=O)NC(=O)NC3=O)c2C)ccc1I -48.2%
COc1ccc(-c2nnc3[nH]c(=O)n(C)c(=O)c3n2)cc1 -45.9% and -39.6%
CC(=O)N(CN1C(=O)c2ccccc2C1=O)c1ccc(Br)cc1 -29.4%
CCOc1cc(-c2nnc3[nH]c(=O)n(C)c(=O)c3n2)ccc1OC(C)C 15.8%
Cn1c(=O)c2nc(-c3ccccc3)c(-c3ccccc3)nc2n(C)c1=O -30.5%
CC(=O)N(CN1C(=O)c2ccccc2C1=O)c1ccc2ccccc2c1 -49.2%
COc1ccc(N(CN2C(=O)c3ccccc3C2=O)C(C)=O)cc1 -43.9% and -51.6%
Cn1nc(-c2ccc([N+](=O)[O-])cc2)nc2c(=O)n(C)c(=O)nc1-2 31.6%
CCCOC(=O)c1ccc(NC(=O)c2c(F)c(F)c(F)c(F)c2F)cc1 -41.6%
CCOC(=O)c1ccc(NC(=O)c2cc(C)cc(C)c2)cc1 -13.8%
CC(OC(=O)c1ccc(NC(=O)c2ccc(Br)cc2)cc1)C(=O)c1ccccc1 (configuration not stated) 0.95%
CC(=O)N(/N=C1\Sc2ccccc2C1=O)c1cccc(Br)c1 20.2%
CC(=O)N(/N=C1\Sc2ccccc2C1=O)c1cc(C)ccc1C 33%
Cc1ccccc1-c1nnc2[nH]c(=O)n(C)c(=O)c2n1 -8.49% and -8.27%
Cn1nc(-c2ccc(F)cc2)nc2c(=O)n(C)c(=O)nc1-2 3.86%
CCOC(=O)c1ccc(N=Cc2c(O)n(-c3ccc(C)cc3)c(=O)[nH]c2=O)cc1 -22.9%
Cn1c(=O)[nH]c2nnc(-c3ccc(F)cc3)nc2c1=O -42.3%
CCn1nc(-c2ccccc2C)nc2c(=O)n(C)c(=O)nc1-2 2.2% and 21.7%
CC(=O)N(/C=C1\Sc2ccccc2C1=O)c1ccc(I)cc1 -16.1%
CCn1nc(-c2ccc(C(F)(F)F)cc2)nc2c(=O)n(C)c(=O)nc1-2 10.8%
CCn1c(N/C(O)=C/C(O)(C(F)(F)F)C(F)(F)F)nc2ccccc21 -49.9%
CCn1nc(-c2ccccc2Br)nc2c(=O)n(C)c(=O)nc1-2 34.5%
CCOC(=O)c1ccc(N=Cc2c(O)n(-c3cccc(C)c3)c(=O)[nH]c2=O)cc1 -57.1%
COc1ccc(-c2nnc3[nH]c(=O)n(C)c(=O)c3n2)cc1OC -22.8% and -20.3%
CC(=O)N(CN1C(=O)c2ccc(Br)cc2C1=O)c1ccc(Cl)cc1 -43%
COc1ccccc1N(CN1C(=O)c2ccccc2C1=O)C(C)=O -46.9%
